Results taken from the supplement of paper PMC12024424.
Where a name gives a salt, the structure may show the parent alone.

tested on: Staphylococcus aureus Sa2 (MRSA, cystic fibrosis isolate); assay: growth reduction vs untreated control (viable cell count); higher = stronger antibacterial activity; extreme values may be limits of the assay; conditions: 0.1 mM; 24 h
Method: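 Single-dose screen of the MedChem Express Drug Repurposing Library (0.1 mM, 1% DMSO) against planktonic MRSA S. aureus Sa2 (CF isolate) in TSB in 96-well plates, 37 °C aerobic, 24 h. Assays were run in triplicate and repeated twice.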

SMILES	growth reduction [%]
C#C[C@]1(O)CC[C@H]2[C@@H]3CCc4cc(O)ccc4[C@H]3CC[C@@]21C [Ethynyl Estradiol]	100
NC(=O)N1CCC(CC(=O)N2CCC([C@H]3c4ncc(Br)cc4CCc4cc(Cl)cc(Br)c43)CC2)CC1 [Lonafarnib]	96
CCc1cc(-c2noc(-c3cc(OC)nc(C4CCCC4)c3)n2)cc(C)c1OC[C@@H](O)CO [Cenerimod]	100
O=C(NCC12CC3CC(CC(C3)C1)C2)c1cc(CCCNCCCO)ccc1Cl [AZD9056 (hydrochloride)]	100
C=C[C@@H]1C[C@]1(NC(=O)[C@@H]1C[C@@H]2CN1C(=O)[C@H](C(C)(C)C)NC(=O)O[C@@H]1C[C@H]1CCCCCc1nc3ccc(OC)cc3nc1O2)C(=O)NS(=O)(=O)C1CC1 [Grazoprevir potassium salt]	100
C=CC(=O)Nc1cccc(Oc2nc(Nc3ccc(N4CCN(C)CC4)c(F)c3)nc3[nH]ccc23)c1 [Avitinib (maleate)]	99
CC(C)(C)c1nc(-c2cccc(NS(=O)(=O)c3c(F)cccc3F)c2F)c(-c2ccnc(N)n2)s1 [Dabrafenib (Mesylate)]	90
C=CCc1ccc(O)c(-c2cc(CC=C)ccc2O)c1 [Magnolol]	100
CCN(CC)CCNC(=O)c1c(C)[nH]c(/C=C2\C(=O)Nc3ccc(-c4csc(-c5ccccc5)n4)cc32)c1C [Amcasertib]	100
Cc1cc2c(F)c(Oc3ncnn4cc(OC[C@@H](C)OC(=O)[C@H](C)N)c(C)c34)ccc2[nH]1 [Brivanib (alaninate)]	100
Cc1cc2c(cc1CC(=O)c1sccc1S(=O)(=O)Nc1onc(C)c1Cl)OCO2 [Sitaxsentan (sodium)]	90
CCCCc1nc(-c2ccc(OCCCN(CC)CC)cc2)cn1-c1ccc(Oc2ccc(Cl)cc2)cc1 [Azeliragon]	100
CSc1ccc(C(=O)/C=C/c2cc(C)c(OC(C)(C)C(=O)O)c(C)c2)cc1 [Elafibranor]	95
